# Data from the supplement of paper PMC9262897, “Low-cost anti-mycobacterial drug discovery using engineered E. coli” (Nature Communications, 2022).
# Structures can show the parent of a compound that is named as a salt. ± gives the standard deviation of the averaged measurements.
# Test system: E. coli TESEC Alr+ wild-type control
# Assay: growth (OD600 after 10 h); higher = more growth (less inhibition)
# Conditions: compound 0.1 mM; raw OD600 reference: median of DMSO wells 0.49, cell-free background 0.052
# Experimental: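 TESEC Mtb Alr E. coli (ΔaraC ΔtolC ΔentC Δalr ΔdadX, arabinose-inducible Mtb Alr) or the Alr+ wild-type control strain, grown in defined M9-fructose medium without D-alanine in 96-well plates with Prestwick library compounds at 0.1 mM and 1% DMSO. Low Alr induction is 0.1 µM arabinose and high induction is 10 mM arabinose.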
row,SMILES,growth
1,CC(NC(C)(C)C)C(=O)c1cccc(Cl)c1 (stereo not given) [Bupropion hydrochloride],0.46 ± 0.026
2,"CCC1(c2ccc(N)cc2)CCC(=O)NC1=O (stereo not given) [Glutethimide, para-amino]",0.445 ± 0.022
3,C#CCN(C)[C@H](C)Cc1ccccc1 [Selegiline hydrochloride],0.441 ± 0.043
4,Cc1cccc(C)c1NC1=NCCCS1 [Xylazine],0.487 ± 0.05
5,O=C(CCCN1CCC(n2c(=O)[nH]c3ccccc32)CC1)c1ccc(F)cc1 [Benperidol],0.407 ± 0.02
6,CCCN1C[C@H](CSC)C[C@@H]2c3cccc4[nH]cc(c34)C[C@H]21 [Pergolide mesylate],0.529 ± 0.017
7,C[N+]12CCC(CC1)C(OC(=O)C(O)(c1ccccc1)c1ccccc1)C2 (stereo not given) [Clidinium bromide],0.611 ± 0.031
8,O=C(O)CCCc1ccc(N(CCCl)CCCl)cc1 [Chlorambucil],0.537 ± 0.095
9,CCCC[N+]1(C)[C@@H]2CC(OC(=O)[C@H](CO)c3ccccc3)C[C@H]1[C@@H]1O[C@@H]12 (stereo not given in full) [Butylscopolammonium (n-) bromide],0.531 ± 0.1
10,CC(Cc1ccccc1)NCCC(c1ccccc1)c1ccccc1 (stereo not given) [Prenylamine lactate],0.0478 ± 0.00061
11,CC(N)C(O)c1ccccc1 (stereo not given) [Phenylpropanolamine hydrochloride],0.527 ± 0.077
12,CC(C)c1cccc(C(C)C)c1O [Propofol],0.55 ± 0.038
13,O=P1(NCCCl)OCCCN1CCCl (stereo not given) [Ifosfamide],0.517 ± 0.077
14,C[N+]1(C)[C@@H]2CC[C@H]1C[C@@H](OC(=O)C(CO)c1ccccc1)C2 (stereo not given in full) [Methylatropine nitrate],0.707 ± 0.049
15,CCC1(c2cccc(O)c2)CCCCN(C)C1 (stereo not given) [Meptazinol hydrochloride],0.643 ± 0.03
16,CN[C@@H]1[C@@H](O)[C@@H](O[C@@H]2[C@@H](O)[C@H](O[C@H]3O[C@H](CN)CC[C@H]3N)[C@@H](N)C[C@H]2N)OC[C@]1(C)O.CN[C@@H]1[C@@H](O)[C@@H](O[C@@H]2[C@@H](O)[C@H](O[C@H]3O[C@H]([C@@H](C)N)CC[C@H]3N)[C@@H](N)C[C@H]2N)OC[C@]1(C)O.CN[C@@H]1[C@@H](O)[C@@H](O[C@@H]2[C@@H](O)[C@H](O[C@H]3O[C@H]([C@@H](C)NC)CC[C@H]3N)[C@@H](N)C[C@H]2N)OC[C@]1(C)O [Gentamicine sulfate],0.0643 ± 0.0096
17,CCCCCC[C@H]1C(=O)O[C@H](C)[C@H](NC(=O)c2cccc(NC=O)c2O)C(=O)O[C@@H](C)[C@@H]1OC(=O)CC(C)C [Antimycin A],0.428 ± 0.022
18,C(#CCN1CCCC1)CN1CCCC1 [Tremorine dihydrochloride],0.696 ± 0.067
19,c1ccc2c(c1)Nc1ccccc1S2 [Phenothiazine],0.457 ± 0.0082
20,COc1ccc(C(CN(C)C)C2(O)CCCCC2)cc1 (stereo not given) [Venlafaxine],0.438 ± 0.018

row,SMILES,growth
1,COc1ccc(C(=O)N2CCCC2=O)cc1 [Aniracetam],0.467 ± 0.054
2,CC(Cc1ccc(O)cc1)NCC(O)c1cc(O)cc(O)c1 (stereo not given) [Fenoterol hydrobromide],0.575 ± 0.046
3,C=CC[C@]1(O)CC[C@H]2[C@@H]3CCC4=CC(=O)CCC4=C3C=C[C@@]21C [Altrenogest],0.293 ± 0.0069
4,C[N+]1(C)CCOC(O)(c2ccc(-c3ccc(C4(O)C[N+](C)(C)CCO4)cc3)cc2)C1 (stereo not given) [Hemicholinium bromide],0.559 ± 0.071
5,CC(C)(C)NCC(O)c1cc(Cl)c(N)c(Cl)c1 (stereo not given) [Clenbuterol hydrochloride],0.605 ± 0.12
6,CCC1(C)CC(=O)NC(=O)C1 [Bemegride],0.467 ± 0.024
7,CCN(C)C(=O)Oc1cccc([C@H](C)N(C)C)c1 [Rivastigmine],0.504 ± 0.066
8,NC(=O)CN1CCCC1=O [Piracetam],0.491 ± 0.12
9,C[N+]1([O-])[C@@H]2C[C@@H](OC(=O)[C@H](CO)c3ccccc3)C[C@H]1[C@@H]1O[C@@H]12 (stereo not given in full) [Scopolamin-N-oxide hydrobromide],0.472 ± 0.045
10,COc1cccc(C2(O)CCCCC2CN(C)C)c1 (stereo not given) [Tramadol hydrochloride],0.476 ± 0.013
11,C=C1C[C@@H]2[C@H](CC[C@]3(C)C(=O)CC[C@@H]23)[C@@]2(C)C=CC(=O)C=C12 [Exemestane],0.322 ± 0.0079
12,"CC[C@@]1(O)C(=O)OCc2c1cc1n(c2=O)Cc2cc3ccccc3nc2-1 [Camptothecine (S,+)]",0.477 ± 0.033
13,C[C@]12CCC(=O)C=C1CC[C@@H]1[C@@H]2C(=O)C[C@]2(C)C(=O)CC[C@@H]12 [Adrenosterone],0.533 ± 0.083
14,C[N+](C)(C)CCCCCCCCCC[N+](C)(C)C [Decamethonium bromide],0.417 ± 0.017
15,COc1ccc(Cc2nccc3cc(OC)c(OC)cc23)cc1OC [Papaverine hydrochloride],0.579 ± 0.04
16,O=c1c2ccccc2[se]n1-c1ccccc1 [Ebselen],0.538 ± 0.076
17,CC[C@@H](C(N)=O)N1CCCC1=O [Levetiracetam],0.453 ± 0.03
18,CN(C)C(=O)Oc1cccc([N+](C)(C)C)c1 [Neostigmine bromide],0.563 ± 0.068
19,C[C@]12Cc3c[nH]nc3C[C@@H]1CC[C@@H]1[C@@H]2CC[C@@]2(C)[C@H]1CC[C@]2(C)O [Stanozolol],0.47 ± 0.038
20,CN1CCN(C(=O)OC2c3nccnc3C(=O)N2c2ccc(Cl)cn2)CC1 (stereo not given) [Zopiclone],0.454 ± 0.011
